# According to the supplement of paper PMC8728848:
# This excerpt belongs to a sample that is enriched for the strongest signals.
# B1: B1567 (Bifidobacterium sp) (protein)
# chain: MKFTTAKKAVALTGAVAMLVSVAACGSDSGKSSQPAQDSDVKEITVWAWEPSLTQVAKDFEKETGIKVDLKNVGTNTKEYTQLDNAIEAGSGAPDVAQVEYYAVPQYAIKGNLLDITDKTSGYKDFYTPGPWASVQFAGKVYGLPMDSGPMAFFYNKEVFDKAGVDAEQIKTWDQYYDAAKKIHALGDNYYITSDTGDAGFFDSMTWLAGAKPFQTSSDGSEVTVNLTEDKGVKTFTDFWQKLLDEGLLDTKTAGWSEDWFKGMVDGTIASLFTGAWMPANLANSAADGAGKWRVTQMPTADGSTTNSENGGSSLAVLASTKKADAAYQFIEYANHGAGVATRVAGGAFPADKASLEKDSFKNATTVKNADGQDVDYFGGQKYNEVLAQAAENVSSGYQFLPFEVKARTIFGDYFGKSYTGDQKLSDGVAAWQKALQDYGKDQGFTVK
# Tests used:
# Assay in all cases: glycan array binding signal (z-score within array); higher = stronger binding
# Details in all cases: glycan notation: IUPAC condensed, linker removed
# [1] = target: Gal(b1-4)GlcNAc(b1-3)Gal(b1-4)GlcNAc(b1-3)Gal(b1-4)GlcNAc(b1-2)[Gal(b1-4)GlcNAc(b1-3)Gal(b1-4)GlcNAc(b1-3)Gal(b1-4)GlcNAc(b1-6)]Man(a1-6)[Gal(b1-4)GlcNAc(b1-3)Gal(b1-4)GlcNAc(b1-3)Gal(b1-4)GlcNAc(b1-2)Man(a1-3)]Man(b1-4)GlcNAc(b1-4)[Fuc(a1-6)]GlcNAc
# How it was run: (§1)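 Glycan array binding is given as a within-array Z-score, which can be read as non-binding when negative. The arrays, 3228 of them, came from the Consortium for Functional Glycomics database and were retained only where the protein sequence was available. Z-scores were averaged across arrays of the same protein sequence at different concentrations or buffers and across linkers.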
# [2] = target: Gal(b1-4)GlcNAc(b1-3)Gal(b1-4)GlcNAc(b1-3)Gal(b1-4)GlcNAc(b1-3)Gal(b1-4)GlcNAc(b1-2)[Gal(b1-4)GlcNAc(b1-3)Gal(b1-4)GlcNAc(b1-3)Gal(b1-4)GlcNAc(b1-3)Gal(b1-4)GlcNAc(b1-6)]Man(a1-6)[Gal(b1-4)GlcNAc(b1-3)Gal(b1-4)GlcNAc(b1-3)Gal(b1-4)GlcNAc(b1-3)Gal(b1-4)GlcNAc(b1-2)Man(a1-3)]Man(b1-4)GlcNAc(b1-4)[Fuc(a1-6)]GlcNAc
# How it was run: as §1
# [3] = target: Gal(b1-4)GlcNAc(b1-3)Gal(b1-4)GlcNAc(b1-3)Gal(b1-4)GlcNAc(b1-3)Gal(b1-4)GlcNAc(b1-3)Gal(b1-4)GlcNAc(b1-3)Gal(b1-4)GlcNAc(b1-2)Man(a1-3)[Gal(b1-4)GlcNAc(b1-3)Gal(b1-4)GlcNAc(b1-3)Gal(b1-4)GlcNAc(b1-3)Gal(b1-4)GlcNAc(b1-3)Gal(b1-4)GlcNAc(b1-3)Gal(b1-4)GlcNAc(b1-2)Man(a1-6)]Man(b1-4)GlcNAc(b1-4)GlcNAc
# How it was run: as §1
# [4] = target: Gal(b1-4)GlcNAc(b1-3)Gal(b1-4)[Fuc(a1-3)]GlcNAc(b1-3)Gal(b1-4)[Fuc(a1-3)]GlcNAc
# How it was run: as §1
# [5] = target: Gal(b1-6)Gal
# How it was run: as §1
# [6] = target: Gal3S(b1-4)Glc
# How it was run: as §1
# [7] = target: GalNAc(b1-3)Gal
# How it was run: as §1
# [8] = target: GalNAc(b1-3)Gal(a1-4)Gal(b1-4)GlcNAc(b1-3)Gal(b1-4)Glc
# How it was run: as §1
# [9] = target: GalNAc(b1-4)GlcNAc(b1-2)Man(a1-3)[GalNAc(b1-4)GlcNAc(b1-2)Man(a1-6)]Man(b1-4)GlcNAc(b1-4)GlcNAc
# How it was run: as §1
# [10] = target: GalNAc(b1-6)GalNAc
# How it was run: as §1
# [11] = target: GalNAc3S(b1-4)GlcNAc3S
# How it was run: as §1
# [12] = target: GlcNAc(a1-4)Gal(b1-4)GlcNAc(b1-3)Gal(b1-4)[Fuc(a1-3)]GlcNAc(b1-3)Gal(b1-4)[Fuc(a1-3)]GlcNAc
# How it was run: as §1
# [13] = target: GlcNAc(b1-2)[GlcNAc(b1-4)]Man(a1-3)[GlcNAc(b1-4)][GlcNAc(b1-2)[GlcNAc(b1-6)]Man(a1-6)]Man(b1-4)GlcNAc(b1-4)[Fuc(a1-6)]GlcNAc
# How it was run: as §1
# [14] = target: GlcNAc(b1-3)Gal(b1-4)GlcNAc(b1-3)Gal(b1-4)GlcNAc(b1-2)Man(a1-3)[GlcNAc(b1-3)Gal(b1-4)GlcNAc(b1-3)Gal(b1-4)GlcNAc(b1-2)Man(a1-6)]Man(b1-4)GlcNAc(b1-4)GlcNAc
# How it was run: as §1
# [15] = target: GlcNAc(b1-3)Gal(b1-4)GlcNAc(b1-3)[GlcNAc(b1-3)Gal(b1-4)GlcNAc(b1-3)]GalNAc
# How it was run: as §1
# [16] = target: Man(a1-2)Man(a1-3)[Man(a1-6)]Man(a1-6)[Man(a1-2)Man(a1-3)]Man(b1-4)GlcNAc(b1-4)GlcNAc
# How it was run: as §1
# [17] = target: Man(b1-4)GlcNAc
# How it was run: as §1
# [18] = target: Neu5Ac(a2-3)Gal
# How it was run: as §1
# [19] = target: Neu5Ac(a2-3)Gal(b1-3)GalNAc(b1-4)Gal(b1-4)Glc
# How it was run: as §1
# [20] = target: Neu5Ac(a2-3)Gal(b1-4)GlcNAc(b1-2)Man(a1-3)[Neu5Ac(a2-3)Gal(b1-4)GlcNAc(b1-2)Man(a1-6)]Man(b1-4)GlcNAc(b1-4)[Fuc(a1-6)]GlcNAc
# How it was run: as §1
# [21] = target: Neu5Ac(a2-6)Gal(b1-3)GlcNAc(b1-3)[Gal(b1-4)GlcNAc(b1-6)]Gal(b1-4)Glc
# How it was run: as §1
# [22] = target: Neu5Ac(a2-6)Gal(b1-4)GlcNAc(b1-2)Man(a1-3)[Gal(b1-4)GlcNAc(b1-2)Man(a1-6)]Man(b1-4)GlcNAc(b1-4)GlcNAc
# How it was run: as §1
# [23] = target: Neu5Ac(a2-6)Gal(b1-4)GlcNAc6S
# How it was run: as §1
# [24] = target: Neu5Gc(a2-3)Gal(b1-4)[Fuc(a1-3)]GlcNAc
# How it was run: as §1
binder,measurement,setting,value
B1,glycan array binding signal (z-score),[1],0.271
same,glycan array binding signal (z-score),[2],0.348
same,glycan array binding signal (z-score),[3],1.66
same,glycan array binding signal (z-score),[4],1.8
same,glycan array binding signal (z-score),[5],11
same,glycan array binding signal (z-score),[6],-0.135
same,glycan array binding signal (z-score),[7],-0.116
same,glycan array binding signal (z-score),[8],-0.139
same,glycan array binding signal (z-score),[9],0.398
same,glycan array binding signal (z-score),[10],-0.095
same,glycan array binding signal (z-score),[11],-0.058
same,glycan array binding signal (z-score),[12],0.042
same,glycan array binding signal (z-score),[13],-0.12
same,glycan array binding signal (z-score),[14],0.008
same,glycan array binding signal (z-score),[15],-0.052
same,glycan array binding signal (z-score),[16],0.007
same,glycan array binding signal (z-score),[17],-0.154
same,glycan array binding signal (z-score),[18],-0.108
same,glycan array binding signal (z-score),[19],-0.112
same,glycan array binding signal (z-score),[20],-0.063
same,glycan array binding signal (z-score),[21],-0.118
same,glycan array binding signal (z-score),[22],-0.128
same,glycan array binding signal (z-score),[23],-0.094
same,glycan array binding signal (z-score),[24],-0.036
